{
  "source": "PubChem BioAssay AID1159606",
  "about": "(Sanford-Burnham Center for Chemical Genomics, 2016)",
  "note": "Out of some 360,000 compounds screened, about 7,300 (2%) were called active. Cut-off read from the data, not from the text of the source: active = inhibition above about 50%; inactive = the rest. What follows is part of a selection rich in actives, with near analogues and random picks from the rest.",
  "data": [
    {"test": "inhibitors of TWEAK-Fn14 signaling, primary screen, luciferase reporter cells, uHTS (AID 1159606)", "conditions": "TWEAK-stimulated Fn14 reporter cells, luciferase luminescence, 8 h; at 10 µM; stronger effect = higher value", "values": [
      {"smiles": "COCCN(C(=O)C(C)C)c1nnc(-c2ccc(C(C)(C)C)cc2)s1", "inhibition": "-18% (inactive)"},
      {"smiles": "Cc1csc(NC(=O)CSc2nc(=O)cc(N)n2-c2ccc(F)cc2)n1", "inhibition": "27.6% (inactive)"},
      {"smiles": "Cc1cc(-c2nnc(SCC(=O)Nc3ccc(F)cc3)n2N)n[nH]1", "inhibition": "1.35% (inactive)"},
      {"smiles": "CC(C)Nc1ccc(-n2nc3ccccc3[n+]2[O-])cc1", "inhibition": "62.4% (active)"},
      {"smiles": "Cc1cc2oc(C(=O)Nc3c(C)n(C)n(-c4ccccc4)c3=O)c(C)c2cc1Cl", "inhibition": "4.85% (inactive)"},
      {"smiles": "CCOc1c2ccc(C(=O)NCc3ccc(OC(F)(F)F)cc3)cc2nn1C", "inhibition": "-25.1% (inactive)"},
      {"smiles": "COc1cc2c(cc1OC)/C(=C/C(=O)c1ccc(NC(C)=O)cc1)NCC2", "inhibition": "-11.2% (inactive)"},
      {"smiles": "Cc1cccnc1CCNC(=O)C1CCC(=O)N(Cc2cccc(F)c2)C1", "note": "(stereo not drawn)", "inhibition": "-10.1% (inactive)"},
      {"smiles": "COc1ccc(Cc2nnc(SCC(=O)N(c3ccccc3)C(C)C)n(N)c2=O)cc1", "inhibition": "4.78% (inactive)"},
      {"smiles": "CCOc1ccccc1/C=N/Nc1nc2ccccc2o1", "inhibition": "15.2% (inactive)"},
      {"smiles": "COc1ccc(Sc2ccc(NC(=O)c3cccc(Cl)c3)cc2C#N)cc1", "inhibition": "26.3% (inactive)"},
      {"smiles": "Cn1nnnc1SCC(=O)Nc1ccccc1C(=O)NC1CC1", "inhibition": "-4.44% (inactive)"},
      {"smiles": "CNC(=O)NCCN1CCCC1=O", "inhibition": "-16.3% (inactive)"},
      {"smiles": "Cc1cc(NC(=O)CSc2nnnn2-c2ccc(F)cc2)no1", "inhibition": "-11.5% (inactive)"},
      {"smiles": "CCN(CC(=O)Nc1ccccc1C(F)(F)F)C(=O)C1CCN(C(=O)Nc2ccccc2)CC1", "inhibition": "4.09% (inactive)"},
      {"smiles": "COC(=O)c1ccc(Nc2ncnc3sccc23)cc1", "inhibition": "-10.3% (inactive)"},
      {"smiles": "COc1ccc(S(=O)(=O)N2CCCCC2)cc1NC(=O)COc1ccccc1", "inhibition": "22.4% (inactive)"},
      {"smiles": "Nc1ccccc1/C=N\\N=C/c1ccccc1N", "inhibition": "-29.4% (inactive)"},
      {"smiles": "CC(C(=O)O)n1cnc2sc3c(c2c1=O)CCCC3", "note": "(stereo not drawn)", "inhibition": "-20.1% (inactive)"},
      {"smiles": "Cc1cccc(CS(=O)(=O)c2ncc(Cl)c(C(=O)Nc3ccc(F)cc3)n2)c1", "inhibition": "77% (active)"},
      {"smiles": "CCOC(=O)N1CCN(C(=O)C[C@@H]2C[C@@]3(C(=O)OC)CCCCC=C3N(CCC3=CCCCC3)C2=O)CC1", "inhibition": "-5.06% (inactive)"},
      {"smiles": "COc1cccc(C(=O)N/N=C(\\C)c2cccc(NC(=O)c3ccc(F)cc3)c2)c1OC", "inhibition": "-20% (inactive)"},
      {"smiles": "O=C(Nc1nc(-c2ccc3c(c2)OCO3)cs1)c1ccncc1", "inhibition": "57.8% (active)"},
      {"smiles": "S=c1[nH]nc(-c2ccco2)n1/N=C/c1ccc(Br)s1", "inhibition": "-5.12% (inactive)"},
      {"smiles": "Cc1cccc(/C(N)=N/OC(=O)c2ccccc2Cl)c1", "inhibition": "31.2% (inactive)"},
      {"smiles": "COC(=O)C1(C(=O)OC)C/C=C\\CN(S(=O)(=O)c2ccccc2[N+](=O)[O-])CCC1", "inhibition": "-4.25% (inactive)"},
      {"smiles": "N#CCSc1nc2c(c(=O)n1Cc1ccccc1)C1(CCCC1)Cc1ccccc1-2", "inhibition": "13.4% (inactive)"},
      {"smiles": "CC1(C)OC(=O)C2=C(C[C@@H](C3CCCC3)O[C@@H]2c2ccc(Cl)cc2)O1", "inhibition": "1.8% (inactive)"},
      {"smiles": "Brc1ccc2nc(-c3ccccc3)c(Cc3ccccc3)n2c1", "inhibition": "-30.1% (inactive)"},
      {"smiles": "COC(=O)Nc1ncc(CN2CCCCC2)s1", "inhibition": "1.88% (inactive)"},
      {"smiles": "Cc1ccc(-c2noc(CSc3nnc(-c4ccncc4)n3-c3ccc(F)cc3)n2)cc1", "inhibition": "1% (inactive)"},
      {"smiles": "CSCCC(NC(=O)C1CCC(C)CC1)C(=O)NCc1ccco1", "note": "(stereo not drawn)", "inhibition": "-2.99% (inactive)"},
      {"smiles": "Cc1noc(/C=C/c2ccco2)c1S(=O)(=O)N1CCC(C(=O)N2CCc3ccccc32)CC1", "inhibition": "6.06% (inactive)"},
      {"smiles": "O=C1CCC(=O)N(O)CCCCCNC(=O)CCC(=O)N(O)CCCCCNC(=O)CCC(=O)N(O)CCCCCN1", "inhibition": "-10.8% (inactive)"},
      {"smiles": "CCc1cccc(CC)c1NC(=O)COc1ccccc1C(=O)c1cc(C#N)c(=O)n(C2CCCCC2)c1", "inhibition": "19.8% (inactive)"},
      {"smiles": "CC(=O)N1CCCc2cc(S(=O)(=O)N3CCCC(C(=O)N4CCN(c5cccc(Cl)c5)CC4)C3)ccc21", "note": "(stereo not drawn)", "inhibition": "87.5% (active)"},
      {"smiles": "O=C(NC1CC1)c1cccc(Br)c1", "inhibition": "84.3% (active)"},
      {"smiles": "COc1cccc(N(CC(=O)NC2CCCCCC2)S(=O)(=O)c2ccccc2)c1", "inhibition": "-34.4% (inactive)"},
      {"smiles": "Cc1cc(C(=O)COC(=O)CNC(=O)c2ccc(F)cc2)c(C)n1Cc1ccco1", "inhibition": "71.8% (active)"},
      {"smiles": "C/C=C(/C)C(=O)OC1Cc2c(ccc3ccc(=O)oc23)OC1(C)C", "note": "(stereo not drawn)", "inhibition": "94.7% (active)"},
      {"smiles": "CNC(=O)c1sc(Nc2ccc(OCc3ccccc3)cc2)nc1C", "inhibition": "32.3% (inactive)"},
      {"smiles": "COC(=O)CNC(=O)c1ccc2c(c1)S(=O)(=O)c1ccccc1C2=O", "inhibition": "65.4% (active)"},
      {"smiles": "O=C(CN1C(=O)CSC1=O)N1CCCC(Nc2ccc(F)cc2)C1", "note": "(stereo not drawn)", "inhibition": "89.2% (active)"},
      {"smiles": "CCOc1cc(/C=N/NC(=O)OC)ccc1OCCSc1ccc(Cl)cc1", "inhibition": "10.4% (inactive)"},
      {"smiles": "COc1ccc(NC(=O)CC2C(=O)NC3CCCCC3N2C(=O)c2ccc(F)cc2)cc1", "note": "(stereo not drawn)", "inhibition": "3.34% (inactive)"},
      {"smiles": "O=C(/C(=C/c1cccc(Cl)c1)c1nc2ccccc2[nH]1)c1ccccc1", "inhibition": "72.2% (active)"},
      {"smiles": "COC(=O)c1c(C)[nH]c(C(=O)/C=C/c2ccc(Cl)cc2)c1C", "inhibition": "-23.7% (inactive)"},
      {"smiles": "CCOC(=O)/C=C/CN(C(=O)OC(C)(C)C)S(=O)(=O)N1CC=CC1", "inhibition": "8.4% (inactive)"},
      {"smiles": "CC(=O)N1CCN(S(=O)(=O)c2cccc(C(=O)NC3CCC(C)CC3)c2)CC1", "note": "(stereo not drawn)", "inhibition": "3.88% (inactive)"},
      {"smiles": "CCCOc1ccc(C(=O)C(CCC(CNCC)C(=O)c2ccc(OCCC)cc2)CNCC)cc1", "note": "(stereo not drawn)", "inhibition": "103% (active)"},
      {"smiles": "CCCCC(O)C1=C[N+](=O)CC=C1", "note": "(stereo not drawn)", "inhibition": "39.5% (inactive)"},
      {"smiles": "Cc1csc(=O)n1CCC(=O)OCC(=O)Nc1ccc(N2CCOCC2)cc1", "inhibition": "-8.76% (inactive)"},
      {"smiles": "Cc1c(Cl)cccc1NC(=O)Nc1ccc(C(=O)N2CCCC2)cc1", "inhibition": "5.68% (inactive)"},
      {"smiles": "COc1ccc(C(=O)NC2CCCc3c2cnn3-c2cccc(C)c2C)c(OC)n1", "note": "(stereo not drawn)", "inhibition": "57.5% (active)"},
      {"smiles": "CCC1NC(=O)c2cccnc2-n2c1nc1ccc(C)cc1c2=O", "note": "(stereo not drawn)", "inhibition": "-40.1% (inactive)"},
      {"smiles": "CC(C)CC(=O)N1CCN(Cc2ccccc2Br)CC1", "inhibition": "-11.1% (inactive)"},
      {"smiles": "CN(c1ccc(OCC(=O)OCC(=O)Nc2cccc([N+](=O)[O-])c2)cc1)S(=O)(=O)c1ccc(F)cc1", "inhibition": "-9.04% (inactive)"},
      {"smiles": "OC[C@@H]1CN(Cc2ccncc2)C[C@H](n2cnc3c(N4CCN(c5ccccc5)CC4)ncnc32)O1", "inhibition": "29.9% (inactive)"}
    ]}
  ]
}
